# Data published in article PMC7862700, “An all-to-all approach to the identification of sequence-specific readers for epigenetic DNA modifications on cytosine”.
# What was measured:
# Assay in all cases: DAPPL (digital affinity profiling via proximity ligation, sequencing); 10 mM Tris-HCl pH 7.5, 50 mM NaCl, 1 mM DTT, 4% glycerol, room temperature, 30 min; GST-TFs on glutathione beads, 16-mer random dsDNA library, 0.1% formaldehyde crosslink after washing; high values mean tight binding
# FLI1 = target: T1, FLI1 (Homo sapiens, UniProt Q01543 1-452); details: protein: recombinant; tags: N-terminal GST; dsDNA, one strand shown
# T1 sequence: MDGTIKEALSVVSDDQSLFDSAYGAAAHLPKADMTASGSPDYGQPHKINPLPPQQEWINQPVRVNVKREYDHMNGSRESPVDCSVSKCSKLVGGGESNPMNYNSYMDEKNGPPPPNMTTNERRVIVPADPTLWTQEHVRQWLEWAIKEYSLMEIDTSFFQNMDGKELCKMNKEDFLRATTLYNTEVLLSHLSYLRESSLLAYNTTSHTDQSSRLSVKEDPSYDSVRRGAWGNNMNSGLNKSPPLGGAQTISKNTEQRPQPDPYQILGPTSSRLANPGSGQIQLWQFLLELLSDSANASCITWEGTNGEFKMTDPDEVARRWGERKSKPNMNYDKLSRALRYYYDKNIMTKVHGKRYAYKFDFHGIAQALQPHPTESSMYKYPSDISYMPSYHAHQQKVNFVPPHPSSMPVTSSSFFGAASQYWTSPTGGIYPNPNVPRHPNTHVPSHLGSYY
# Procedure, shortened: (§1)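 A tag-only sample was pooled with DNA-barcoded human transcription factors that had been expressed in yeast as GST fusions and captured on glutathione beads. The pools were incubated for 30 min at room temperature with 200 nmole of a random double-stranded 16-mer DNA library in Tris/NaCl/DTT/glycerol buffer, then washed, crosslinked with 0.1% formaldehyde, proximity-ligated (BsaI/T4 ligase, 1 h, 37 °C), PCR-amplified and sequenced on an Illumina NextSeq500. Binding signal is each hexamer's read frequency for a factor divided by its frequency for the tag-only sample.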
# ELK1 = target: T2, ELK1 (Homo sapiens, UniProt P19419 1-428); details: protein: recombinant; tags: N-terminal GST; dsDNA, one strand shown
# T2 sequence: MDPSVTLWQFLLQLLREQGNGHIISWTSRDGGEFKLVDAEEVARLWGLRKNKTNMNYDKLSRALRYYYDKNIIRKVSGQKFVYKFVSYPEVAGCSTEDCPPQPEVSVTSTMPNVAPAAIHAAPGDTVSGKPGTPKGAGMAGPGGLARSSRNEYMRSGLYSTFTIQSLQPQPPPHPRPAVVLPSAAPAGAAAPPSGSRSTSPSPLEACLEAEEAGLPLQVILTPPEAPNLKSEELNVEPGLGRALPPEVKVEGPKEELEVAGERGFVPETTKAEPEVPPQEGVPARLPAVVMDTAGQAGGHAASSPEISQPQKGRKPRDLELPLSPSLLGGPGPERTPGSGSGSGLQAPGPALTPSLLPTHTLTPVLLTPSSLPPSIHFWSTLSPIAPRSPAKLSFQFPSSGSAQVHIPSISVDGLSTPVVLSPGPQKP
# Procedure, shortened: as §1
# GABPA = target: T3, GABPA (Homo sapiens, UniProt Q06546 1-454); details: protein: recombinant; tags: N-terminal GST; dsDNA, one strand shown
# T3 sequence: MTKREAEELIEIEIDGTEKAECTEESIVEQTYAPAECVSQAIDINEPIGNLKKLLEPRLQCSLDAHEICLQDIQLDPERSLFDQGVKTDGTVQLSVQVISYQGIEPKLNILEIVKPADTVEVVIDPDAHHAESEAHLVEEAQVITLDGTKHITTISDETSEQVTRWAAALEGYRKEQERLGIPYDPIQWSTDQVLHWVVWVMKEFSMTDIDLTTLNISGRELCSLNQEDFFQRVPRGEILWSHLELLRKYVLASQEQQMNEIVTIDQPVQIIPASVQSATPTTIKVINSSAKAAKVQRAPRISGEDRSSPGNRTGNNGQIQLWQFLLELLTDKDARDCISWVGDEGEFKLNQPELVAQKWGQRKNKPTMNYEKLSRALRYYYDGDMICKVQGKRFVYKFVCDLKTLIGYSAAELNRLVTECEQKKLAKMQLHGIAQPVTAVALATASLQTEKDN
# Procedure, shortened: as §1
# ERG = target: T4, ERG (Homo sapiens, UniProt P11308 1-479); details: protein: recombinant; tags: N-terminal GST; dsDNA, one strand shown
# T4 sequence: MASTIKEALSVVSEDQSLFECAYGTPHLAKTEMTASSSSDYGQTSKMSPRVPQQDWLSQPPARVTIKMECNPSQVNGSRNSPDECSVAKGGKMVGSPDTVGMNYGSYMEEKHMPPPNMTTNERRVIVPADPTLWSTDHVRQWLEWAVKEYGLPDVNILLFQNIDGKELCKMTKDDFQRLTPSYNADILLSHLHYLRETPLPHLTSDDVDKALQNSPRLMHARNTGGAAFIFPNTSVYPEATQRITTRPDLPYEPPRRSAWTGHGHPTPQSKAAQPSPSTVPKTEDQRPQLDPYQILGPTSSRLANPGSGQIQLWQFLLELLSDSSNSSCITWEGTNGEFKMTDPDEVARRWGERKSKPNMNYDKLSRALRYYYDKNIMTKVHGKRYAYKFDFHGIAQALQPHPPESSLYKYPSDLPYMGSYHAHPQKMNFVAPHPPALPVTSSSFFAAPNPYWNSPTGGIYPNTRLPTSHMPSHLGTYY
# Procedure, shortened: as §1
# ELF1 = ELF1 (Homo sapiens, UniProt P32519 1-619); details: protein: recombinant; tags: N-terminal GST; dsDNA, one strand shown
# Procedure, shortened: as §1
# EHF = target: T5, EHF (Homo sapiens, UniProt Q9NZC4 1-300); details: protein: recombinant; tags: N-terminal GST; dsDNA, one strand shown
# T5 sequence: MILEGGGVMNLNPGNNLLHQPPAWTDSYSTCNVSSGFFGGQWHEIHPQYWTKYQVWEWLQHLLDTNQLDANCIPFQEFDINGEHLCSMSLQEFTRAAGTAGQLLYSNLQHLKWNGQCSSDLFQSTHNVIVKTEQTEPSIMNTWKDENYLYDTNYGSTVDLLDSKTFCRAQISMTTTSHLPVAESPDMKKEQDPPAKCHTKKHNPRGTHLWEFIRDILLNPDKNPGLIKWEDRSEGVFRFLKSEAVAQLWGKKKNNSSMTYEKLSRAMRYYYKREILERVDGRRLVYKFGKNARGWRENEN
# Procedure, shortened: as §1
# SPI1 = SPI1 (Homo sapiens, UniProt P17947 1-270); details: protein: recombinant; tags: N-terminal GST; dsDNA, one strand shown
# Procedure, shortened: as §1
# SPIB = SPIB (Homo sapiens, UniProt Q01892 1-262); details: protein: recombinant; tags: N-terminal GST; dsDNA, one strand shown
# Procedure, shortened: as §1
# ELK3 = target: T6, ELK3 (Homo sapiens, UniProt P41970 1-407); details: protein: recombinant; tags: N-terminal GST; dsDNA, one strand shown
# T6 sequence: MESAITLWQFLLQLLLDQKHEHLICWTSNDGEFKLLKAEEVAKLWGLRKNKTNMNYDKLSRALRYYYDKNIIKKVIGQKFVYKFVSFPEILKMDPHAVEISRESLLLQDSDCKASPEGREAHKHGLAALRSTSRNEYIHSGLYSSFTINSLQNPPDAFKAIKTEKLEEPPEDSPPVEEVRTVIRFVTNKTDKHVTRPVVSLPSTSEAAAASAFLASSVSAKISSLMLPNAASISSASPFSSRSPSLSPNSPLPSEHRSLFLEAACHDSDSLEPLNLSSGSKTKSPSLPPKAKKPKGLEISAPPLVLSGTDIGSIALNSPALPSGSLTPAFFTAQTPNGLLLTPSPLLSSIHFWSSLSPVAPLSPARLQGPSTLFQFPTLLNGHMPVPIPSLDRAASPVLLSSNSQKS
# Procedure, shortened: as §1
# FEV = target: T7, FEV (Homo sapiens, UniProt Q99581 1-238); details: protein: recombinant; tags: N-terminal GST; dsDNA, one strand shown
# T7 sequence: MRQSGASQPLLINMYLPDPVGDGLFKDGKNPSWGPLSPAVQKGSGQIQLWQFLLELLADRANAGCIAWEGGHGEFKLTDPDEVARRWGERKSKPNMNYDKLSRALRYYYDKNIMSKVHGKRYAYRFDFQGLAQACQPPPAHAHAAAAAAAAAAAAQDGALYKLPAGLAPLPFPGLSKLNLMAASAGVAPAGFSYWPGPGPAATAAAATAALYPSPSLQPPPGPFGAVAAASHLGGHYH
# Procedure, shortened: as §1
# ETV5 = ETV5 (Homo sapiens, UniProt P41161 1-510); details: protein: recombinant; tags: N-terminal GST; dsDNA, one strand shown
# Procedure, shortened: as §1
# HSF1 = HSF1 (Homo sapiens, UniProt Q00613 1-529); details: protein: recombinant; tags: N-terminal GST; chain copies: 3; dsDNA, one strand shown
# Procedure, shortened: as §1
# SPIC = target: T8, SPIC (Homo sapiens, UniProt Q8N5J4 1-248); details: protein: recombinant; tags: N-terminal GST; dsDNA, one strand shown
# T8 sequence: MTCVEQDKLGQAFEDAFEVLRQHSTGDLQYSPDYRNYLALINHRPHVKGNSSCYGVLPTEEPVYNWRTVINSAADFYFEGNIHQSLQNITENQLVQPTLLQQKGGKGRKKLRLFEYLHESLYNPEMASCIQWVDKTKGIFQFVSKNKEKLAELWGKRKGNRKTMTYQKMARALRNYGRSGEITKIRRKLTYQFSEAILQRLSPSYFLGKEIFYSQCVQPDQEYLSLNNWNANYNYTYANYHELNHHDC
# Procedure, shortened: as §1
# ELF4 = ELF4 (Homo sapiens, UniProt Q99607 1-663); details: protein: recombinant; tags: N-terminal GST; dsDNA, one strand shown
# Procedure, shortened: as §1
# ELK4 = target: T9, ELK4 (Homo sapiens, UniProt P28324-2 1-405); details: protein: recombinant; tags: N-terminal GST; dsDNA, one strand shown
# T9 sequence: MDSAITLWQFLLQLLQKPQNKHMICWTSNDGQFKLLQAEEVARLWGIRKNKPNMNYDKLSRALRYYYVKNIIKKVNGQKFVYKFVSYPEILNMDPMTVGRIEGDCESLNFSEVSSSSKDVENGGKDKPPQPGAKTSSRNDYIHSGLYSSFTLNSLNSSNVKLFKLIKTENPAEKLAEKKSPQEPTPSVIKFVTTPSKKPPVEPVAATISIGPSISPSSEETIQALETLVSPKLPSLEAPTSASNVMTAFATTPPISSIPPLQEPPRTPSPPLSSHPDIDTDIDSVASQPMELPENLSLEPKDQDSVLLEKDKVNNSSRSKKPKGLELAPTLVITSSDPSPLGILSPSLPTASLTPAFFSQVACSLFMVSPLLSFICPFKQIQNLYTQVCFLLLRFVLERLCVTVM
# Procedure, shortened: as §1
# ETV2 = target: T10, ETV2 (Homo sapiens, UniProt O00321 1-342); details: protein: recombinant; tags: N-terminal GST; dsDNA, one strand shown
# T10 sequence: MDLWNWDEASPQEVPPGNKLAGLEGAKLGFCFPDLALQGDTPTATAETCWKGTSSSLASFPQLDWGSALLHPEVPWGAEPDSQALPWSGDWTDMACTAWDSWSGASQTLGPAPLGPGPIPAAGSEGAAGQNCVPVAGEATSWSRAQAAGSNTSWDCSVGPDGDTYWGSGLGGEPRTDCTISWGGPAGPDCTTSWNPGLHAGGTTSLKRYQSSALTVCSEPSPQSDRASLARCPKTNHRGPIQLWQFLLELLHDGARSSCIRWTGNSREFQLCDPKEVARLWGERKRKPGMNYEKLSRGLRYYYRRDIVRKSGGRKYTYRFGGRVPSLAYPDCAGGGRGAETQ
# Procedure, shortened: as §1
# ELF3 = target: T11, ELF3 (Homo sapiens, UniProt P78545 1-371); details: protein: recombinant; tags: N-terminal GST; dsDNA, one strand shown
# T11 sequence: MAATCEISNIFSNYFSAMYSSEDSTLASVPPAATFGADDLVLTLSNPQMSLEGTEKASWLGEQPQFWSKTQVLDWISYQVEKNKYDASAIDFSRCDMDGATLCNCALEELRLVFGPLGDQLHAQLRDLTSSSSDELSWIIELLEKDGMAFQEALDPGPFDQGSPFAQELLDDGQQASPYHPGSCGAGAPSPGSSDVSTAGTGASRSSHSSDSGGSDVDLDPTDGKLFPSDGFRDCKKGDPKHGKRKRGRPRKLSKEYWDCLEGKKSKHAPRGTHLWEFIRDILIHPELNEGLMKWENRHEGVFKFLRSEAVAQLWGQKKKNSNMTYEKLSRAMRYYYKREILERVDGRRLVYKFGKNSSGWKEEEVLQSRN
# Procedure, shortened: as §1
# CRX = CRX (Homo sapiens, UniProt O43186 1-299); details: protein: recombinant; tags: N-terminal GST; dsDNA, one strand shown
# Procedure, shortened: as §1
# ETV1 = ETV1 (Homo sapiens, UniProt P50549 1-477); details: protein: recombinant; tags: N-terminal GST; dsDNA, one strand shown
# Procedure, shortened: as §1
# Sequence of ETV1 (P50549 whole entry): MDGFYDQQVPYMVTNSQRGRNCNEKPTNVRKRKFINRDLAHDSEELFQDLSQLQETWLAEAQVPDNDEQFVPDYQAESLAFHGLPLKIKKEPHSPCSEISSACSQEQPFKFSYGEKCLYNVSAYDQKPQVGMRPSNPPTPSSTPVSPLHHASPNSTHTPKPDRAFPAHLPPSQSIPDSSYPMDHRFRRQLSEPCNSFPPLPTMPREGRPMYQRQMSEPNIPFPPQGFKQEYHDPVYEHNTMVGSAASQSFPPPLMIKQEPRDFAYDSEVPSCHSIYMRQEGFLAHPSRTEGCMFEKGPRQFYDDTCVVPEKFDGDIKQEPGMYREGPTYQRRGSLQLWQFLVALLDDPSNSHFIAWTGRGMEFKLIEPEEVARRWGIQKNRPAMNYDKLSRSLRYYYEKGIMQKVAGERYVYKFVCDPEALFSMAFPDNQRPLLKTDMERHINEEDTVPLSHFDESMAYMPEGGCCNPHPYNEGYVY
# Sequence of ELF1 (P32519 whole entry): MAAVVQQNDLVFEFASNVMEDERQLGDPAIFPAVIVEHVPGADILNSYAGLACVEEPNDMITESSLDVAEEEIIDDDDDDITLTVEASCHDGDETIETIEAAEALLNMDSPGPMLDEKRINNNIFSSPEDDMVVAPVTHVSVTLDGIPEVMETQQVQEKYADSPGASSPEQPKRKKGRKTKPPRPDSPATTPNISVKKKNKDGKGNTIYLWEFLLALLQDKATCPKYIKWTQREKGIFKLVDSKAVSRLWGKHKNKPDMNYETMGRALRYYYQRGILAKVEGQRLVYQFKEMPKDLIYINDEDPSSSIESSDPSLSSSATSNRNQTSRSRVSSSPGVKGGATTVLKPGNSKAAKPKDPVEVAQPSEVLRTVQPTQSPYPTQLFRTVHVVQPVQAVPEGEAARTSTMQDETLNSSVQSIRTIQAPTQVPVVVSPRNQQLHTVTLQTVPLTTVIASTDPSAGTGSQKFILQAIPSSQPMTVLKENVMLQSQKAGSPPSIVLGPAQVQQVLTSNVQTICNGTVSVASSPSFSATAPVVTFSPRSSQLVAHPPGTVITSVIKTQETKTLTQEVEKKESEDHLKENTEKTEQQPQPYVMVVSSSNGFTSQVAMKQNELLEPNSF
# Sequence of CRX (O43186 whole entry): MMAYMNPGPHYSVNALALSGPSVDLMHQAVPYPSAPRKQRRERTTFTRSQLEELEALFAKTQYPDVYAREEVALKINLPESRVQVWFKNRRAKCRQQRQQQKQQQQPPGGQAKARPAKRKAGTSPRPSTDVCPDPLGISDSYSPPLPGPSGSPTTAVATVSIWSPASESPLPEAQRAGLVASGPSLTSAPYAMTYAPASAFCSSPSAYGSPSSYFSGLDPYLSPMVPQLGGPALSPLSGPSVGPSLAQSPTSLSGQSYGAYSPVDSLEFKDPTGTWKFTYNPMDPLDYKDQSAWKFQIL
# Sequence of HSF1 (Q00613 whole entry): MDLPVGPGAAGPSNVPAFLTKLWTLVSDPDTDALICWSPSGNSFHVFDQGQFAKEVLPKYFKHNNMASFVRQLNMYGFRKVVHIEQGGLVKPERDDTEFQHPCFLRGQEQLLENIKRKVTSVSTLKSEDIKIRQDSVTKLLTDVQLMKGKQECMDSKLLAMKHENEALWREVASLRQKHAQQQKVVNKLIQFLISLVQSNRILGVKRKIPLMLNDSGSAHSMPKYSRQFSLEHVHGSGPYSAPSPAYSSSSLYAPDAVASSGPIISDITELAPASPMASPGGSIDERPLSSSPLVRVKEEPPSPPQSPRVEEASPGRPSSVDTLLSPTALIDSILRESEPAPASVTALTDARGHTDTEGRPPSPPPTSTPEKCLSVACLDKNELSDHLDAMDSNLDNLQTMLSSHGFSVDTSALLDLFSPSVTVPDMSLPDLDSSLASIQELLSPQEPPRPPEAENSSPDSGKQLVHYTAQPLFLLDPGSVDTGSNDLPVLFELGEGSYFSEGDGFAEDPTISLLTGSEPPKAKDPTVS
# Sequence of ETV5 (P41161 whole entry): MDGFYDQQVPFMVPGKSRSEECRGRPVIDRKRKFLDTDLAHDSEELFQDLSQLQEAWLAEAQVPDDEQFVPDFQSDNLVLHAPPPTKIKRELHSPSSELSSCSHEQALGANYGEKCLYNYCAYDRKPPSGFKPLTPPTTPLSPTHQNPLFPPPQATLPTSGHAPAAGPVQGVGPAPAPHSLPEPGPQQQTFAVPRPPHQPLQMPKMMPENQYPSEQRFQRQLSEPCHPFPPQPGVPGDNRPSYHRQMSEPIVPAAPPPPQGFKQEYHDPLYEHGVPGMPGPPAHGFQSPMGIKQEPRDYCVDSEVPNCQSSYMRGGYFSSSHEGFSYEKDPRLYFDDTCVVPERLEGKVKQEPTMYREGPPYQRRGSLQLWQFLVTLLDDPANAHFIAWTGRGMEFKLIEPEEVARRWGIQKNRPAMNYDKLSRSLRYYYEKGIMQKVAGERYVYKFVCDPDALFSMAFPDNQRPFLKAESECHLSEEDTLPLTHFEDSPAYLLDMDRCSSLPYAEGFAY
# Sequence of ELF4 (Q99607 whole entry): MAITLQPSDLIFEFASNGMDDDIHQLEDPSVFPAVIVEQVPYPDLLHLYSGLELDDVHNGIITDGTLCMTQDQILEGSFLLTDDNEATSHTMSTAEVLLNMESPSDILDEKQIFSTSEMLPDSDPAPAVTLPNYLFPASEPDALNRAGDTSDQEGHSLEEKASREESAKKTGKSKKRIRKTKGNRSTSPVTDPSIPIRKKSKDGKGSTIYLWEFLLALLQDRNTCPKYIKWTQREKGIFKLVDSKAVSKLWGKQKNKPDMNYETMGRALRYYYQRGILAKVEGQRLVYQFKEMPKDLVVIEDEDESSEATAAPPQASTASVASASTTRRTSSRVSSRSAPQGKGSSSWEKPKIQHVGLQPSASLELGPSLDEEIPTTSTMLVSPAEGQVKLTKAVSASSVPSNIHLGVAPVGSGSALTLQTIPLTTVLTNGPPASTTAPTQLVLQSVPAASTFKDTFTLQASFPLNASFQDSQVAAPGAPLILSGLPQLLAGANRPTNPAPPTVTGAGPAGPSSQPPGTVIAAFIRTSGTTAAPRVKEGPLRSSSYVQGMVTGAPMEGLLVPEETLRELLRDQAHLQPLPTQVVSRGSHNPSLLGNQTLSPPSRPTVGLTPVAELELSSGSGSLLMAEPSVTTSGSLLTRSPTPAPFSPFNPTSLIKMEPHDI
# Sequence of SPIB (Q01892 whole entry): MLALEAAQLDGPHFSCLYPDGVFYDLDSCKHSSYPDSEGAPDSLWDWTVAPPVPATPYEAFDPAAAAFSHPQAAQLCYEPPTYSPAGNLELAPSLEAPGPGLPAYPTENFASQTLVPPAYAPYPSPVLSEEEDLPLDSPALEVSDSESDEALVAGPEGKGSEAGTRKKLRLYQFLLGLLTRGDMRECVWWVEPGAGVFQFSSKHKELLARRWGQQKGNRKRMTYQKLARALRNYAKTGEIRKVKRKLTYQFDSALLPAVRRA
sequence,measurement,setting,value
CGCCCT,binding signal,FLI1,"1.44 fold enrichment (6-mer frequency, TF over GST control)"
same,binding signal,ELK1,"1.36 fold enrichment (6-mer frequency, TF over GST control)"
same,binding signal,GABPA,"1.37 fold enrichment (6-mer frequency, TF over GST control)"
same,binding signal,ERG,"1.31 fold enrichment (6-mer frequency, TF over GST control)"
same,binding signal,ELF1,"1.43 fold enrichment (6-mer frequency, TF over GST control)"
same,binding signal,EHF,"1.35 fold enrichment (6-mer frequency, TF over GST control)"
same,binding signal,SPI1,"1.24 fold enrichment (6-mer frequency, TF over GST control)"
same,binding signal,SPIB,"1.36 fold enrichment (6-mer frequency, TF over GST control)"
same,binding signal,ELK3,"1.5 fold enrichment (6-mer frequency, TF over GST control)"
same,binding signal,FEV,"1.37 fold enrichment (6-mer frequency, TF over GST control)"
same,binding signal,ETV5,"1.29 fold enrichment (6-mer frequency, TF over GST control)"
same,binding signal,HSF1,"1.13 fold enrichment (6-mer frequency, TF over GST control)"
same,binding signal,SPIC,"1.21 fold enrichment (6-mer frequency, TF over GST control)"
same,binding signal,ELF4,"1.47 fold enrichment (6-mer frequency, TF over GST control)"
same,binding signal,ELK4,"1.1 fold enrichment (6-mer frequency, TF over GST control)"
same,binding signal,ETV2,"1.4 fold enrichment (6-mer frequency, TF over GST control)"
same,binding signal,ELF3,"1.04 fold enrichment (6-mer frequency, TF over GST control)"
same,binding signal,CRX,"1.11 fold enrichment (6-mer frequency, TF over GST control)"
same,binding signal,ETV1,"1.37 fold enrichment (6-mer frequency, TF over GST control)"
